In ChEMBL document CHEMBL1961873, “Compounds: GSK PKIS; Assays: Nanosyn kinase panel” (2012):
Several values for one entry are separate records, joined by “and”; a condition that tells them apart may be missing. Equal entries are not always repeated.

How the values were obtained:
[1] = molecular target: Death-associated protein kinase 1 (Homo sapiens) (UniProt P53355); details: at 1 µM;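 further: each value is a mean inhibition figure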
[2] = molecular target: T1, Serine/threonine-protein kinase DCLK2 (Homo sapiens) (UniProt Q8N568); details: at 0.1 µM
T1 sequence (whole entry): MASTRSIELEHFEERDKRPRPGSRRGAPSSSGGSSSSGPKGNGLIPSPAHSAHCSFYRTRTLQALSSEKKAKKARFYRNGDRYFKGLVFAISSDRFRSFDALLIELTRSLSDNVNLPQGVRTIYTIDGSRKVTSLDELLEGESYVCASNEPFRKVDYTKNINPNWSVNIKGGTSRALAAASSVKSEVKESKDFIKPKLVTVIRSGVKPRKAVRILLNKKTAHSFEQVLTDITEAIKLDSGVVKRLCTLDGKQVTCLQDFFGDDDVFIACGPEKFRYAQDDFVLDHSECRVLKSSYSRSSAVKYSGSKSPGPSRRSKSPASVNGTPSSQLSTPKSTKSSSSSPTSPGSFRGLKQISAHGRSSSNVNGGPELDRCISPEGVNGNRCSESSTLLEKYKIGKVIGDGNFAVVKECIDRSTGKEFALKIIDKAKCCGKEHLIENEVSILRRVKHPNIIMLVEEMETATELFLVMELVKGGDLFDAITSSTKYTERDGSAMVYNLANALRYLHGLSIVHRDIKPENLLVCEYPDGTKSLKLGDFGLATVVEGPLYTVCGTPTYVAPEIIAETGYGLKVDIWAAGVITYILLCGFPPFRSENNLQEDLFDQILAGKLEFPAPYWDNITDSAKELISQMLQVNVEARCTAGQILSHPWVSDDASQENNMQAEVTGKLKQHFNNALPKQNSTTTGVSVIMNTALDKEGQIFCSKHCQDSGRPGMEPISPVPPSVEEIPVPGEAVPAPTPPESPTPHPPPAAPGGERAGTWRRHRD

[3] = molecular target: T1, Serine/threonine-protein kinase DCLK2 (Homo sapiens); details: at 1 µM
[4] = molecular target: MAP kinase-activated protein kinase 2 (Homo sapiens) (UniProt P49137); details: at 0.1 µM
MAP kinase-activated protein kinase 2 (Homo sapiens), sequence (P49137 whole entry, looked up): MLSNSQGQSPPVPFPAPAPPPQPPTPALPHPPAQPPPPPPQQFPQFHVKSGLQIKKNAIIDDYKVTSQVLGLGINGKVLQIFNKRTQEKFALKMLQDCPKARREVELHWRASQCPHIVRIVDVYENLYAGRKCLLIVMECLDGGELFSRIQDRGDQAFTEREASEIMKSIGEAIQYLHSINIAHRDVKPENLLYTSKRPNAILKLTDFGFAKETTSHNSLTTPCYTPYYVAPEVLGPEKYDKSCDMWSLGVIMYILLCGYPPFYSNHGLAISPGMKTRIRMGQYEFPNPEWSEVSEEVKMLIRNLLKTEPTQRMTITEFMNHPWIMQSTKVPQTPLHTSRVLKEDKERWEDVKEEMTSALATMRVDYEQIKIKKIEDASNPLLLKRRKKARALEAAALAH

[5] = molecular target: MAP kinase-activated protein kinase 2 (Homo sapiens) (UniProt P49137); details: at 1 µM
[6] = molecular target: MAP kinase-activated protein kinase 3 (Homo sapiens) (UniProt Q16644); details: at 0.1 µM
MAP kinase-activated protein kinase 3 (Homo sapiens), sequence (Q16644 whole entry, looked up): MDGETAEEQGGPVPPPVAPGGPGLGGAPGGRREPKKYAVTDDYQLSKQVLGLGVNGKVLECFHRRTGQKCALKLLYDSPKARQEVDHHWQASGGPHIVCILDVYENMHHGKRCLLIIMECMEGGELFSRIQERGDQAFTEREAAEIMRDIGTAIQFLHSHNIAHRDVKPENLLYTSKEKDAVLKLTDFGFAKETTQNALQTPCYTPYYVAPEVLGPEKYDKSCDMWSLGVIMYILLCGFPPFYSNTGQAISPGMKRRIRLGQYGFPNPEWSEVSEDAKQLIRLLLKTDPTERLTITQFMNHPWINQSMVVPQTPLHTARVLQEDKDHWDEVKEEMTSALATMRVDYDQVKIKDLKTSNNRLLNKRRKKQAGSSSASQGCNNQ

[7] = molecular target: MAP kinase-activated protein kinase 3 (Homo sapiens) (UniProt Q16644); details: at 1 µM
[8] = molecular target: Serine/threonine-protein kinase MARK1 (Homo sapiens) (UniProt Q9P0L2); details: at 0.1 µM
Serine/threonine-protein kinase MARK1 (Homo sapiens), sequence (Q9P0L2 whole entry, looked up): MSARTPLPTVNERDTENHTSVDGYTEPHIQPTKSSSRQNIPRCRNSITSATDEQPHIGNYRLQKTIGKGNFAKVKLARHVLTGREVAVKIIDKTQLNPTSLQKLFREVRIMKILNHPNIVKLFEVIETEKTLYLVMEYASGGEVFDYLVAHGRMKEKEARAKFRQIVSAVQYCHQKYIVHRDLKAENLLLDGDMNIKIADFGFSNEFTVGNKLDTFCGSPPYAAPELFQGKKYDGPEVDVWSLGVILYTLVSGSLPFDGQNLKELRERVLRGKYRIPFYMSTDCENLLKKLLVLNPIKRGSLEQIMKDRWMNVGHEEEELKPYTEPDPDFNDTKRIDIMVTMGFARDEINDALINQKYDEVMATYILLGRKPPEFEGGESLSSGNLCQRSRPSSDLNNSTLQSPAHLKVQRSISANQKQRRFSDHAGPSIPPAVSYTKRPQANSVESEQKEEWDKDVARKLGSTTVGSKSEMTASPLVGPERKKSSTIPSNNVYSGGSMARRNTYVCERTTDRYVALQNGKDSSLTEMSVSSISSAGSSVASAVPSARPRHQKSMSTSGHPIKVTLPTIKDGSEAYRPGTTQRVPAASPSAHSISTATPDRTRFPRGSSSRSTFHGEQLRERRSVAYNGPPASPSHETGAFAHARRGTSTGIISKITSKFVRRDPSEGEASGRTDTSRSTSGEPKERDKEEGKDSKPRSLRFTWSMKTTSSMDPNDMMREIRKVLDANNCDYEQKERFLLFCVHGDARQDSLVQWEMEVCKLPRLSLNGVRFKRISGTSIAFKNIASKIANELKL

[9] = molecular target: Serine/threonine-protein kinase MARK1 (Homo sapiens) (UniProt Q9P0L2); details: at 1 µM
[10] = molecular target: MAP/microtubule affinity-regulating kinase 3 (Homo sapiens) (UniProt P27448); details: at 0.1 µM
MAP/microtubule affinity-regulating kinase 3 (Homo sapiens), sequence (P27448 whole entry, looked up): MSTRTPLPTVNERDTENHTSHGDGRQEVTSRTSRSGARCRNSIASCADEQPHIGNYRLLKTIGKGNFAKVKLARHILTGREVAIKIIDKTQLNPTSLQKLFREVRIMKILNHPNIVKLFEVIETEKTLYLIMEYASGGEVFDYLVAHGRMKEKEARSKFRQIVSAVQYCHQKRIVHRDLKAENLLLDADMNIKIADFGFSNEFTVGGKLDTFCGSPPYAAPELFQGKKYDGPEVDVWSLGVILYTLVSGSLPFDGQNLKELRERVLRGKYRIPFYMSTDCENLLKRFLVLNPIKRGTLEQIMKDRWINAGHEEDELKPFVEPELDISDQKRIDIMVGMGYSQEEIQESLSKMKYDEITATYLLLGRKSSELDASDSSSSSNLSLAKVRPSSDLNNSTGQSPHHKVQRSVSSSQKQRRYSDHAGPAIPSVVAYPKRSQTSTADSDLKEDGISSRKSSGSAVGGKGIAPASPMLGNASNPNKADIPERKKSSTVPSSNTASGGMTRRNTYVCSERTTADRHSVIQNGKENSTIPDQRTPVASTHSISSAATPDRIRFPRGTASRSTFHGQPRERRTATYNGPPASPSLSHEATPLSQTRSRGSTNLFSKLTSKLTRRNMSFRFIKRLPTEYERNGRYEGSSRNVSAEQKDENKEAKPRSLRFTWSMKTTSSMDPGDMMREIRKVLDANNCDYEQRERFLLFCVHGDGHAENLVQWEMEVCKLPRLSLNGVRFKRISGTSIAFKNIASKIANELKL

[11] = molecular target: MAP/microtubule affinity-regulating kinase 3 (Homo sapiens) (UniProt P27448); details: at 1 µM
[12] = molecular target: T2, MAP/microtubule affinity-regulating kinase 4 (Homo sapiens) (UniProt Q96L34); details: at 0.1 µM
T2 sequence (whole entry): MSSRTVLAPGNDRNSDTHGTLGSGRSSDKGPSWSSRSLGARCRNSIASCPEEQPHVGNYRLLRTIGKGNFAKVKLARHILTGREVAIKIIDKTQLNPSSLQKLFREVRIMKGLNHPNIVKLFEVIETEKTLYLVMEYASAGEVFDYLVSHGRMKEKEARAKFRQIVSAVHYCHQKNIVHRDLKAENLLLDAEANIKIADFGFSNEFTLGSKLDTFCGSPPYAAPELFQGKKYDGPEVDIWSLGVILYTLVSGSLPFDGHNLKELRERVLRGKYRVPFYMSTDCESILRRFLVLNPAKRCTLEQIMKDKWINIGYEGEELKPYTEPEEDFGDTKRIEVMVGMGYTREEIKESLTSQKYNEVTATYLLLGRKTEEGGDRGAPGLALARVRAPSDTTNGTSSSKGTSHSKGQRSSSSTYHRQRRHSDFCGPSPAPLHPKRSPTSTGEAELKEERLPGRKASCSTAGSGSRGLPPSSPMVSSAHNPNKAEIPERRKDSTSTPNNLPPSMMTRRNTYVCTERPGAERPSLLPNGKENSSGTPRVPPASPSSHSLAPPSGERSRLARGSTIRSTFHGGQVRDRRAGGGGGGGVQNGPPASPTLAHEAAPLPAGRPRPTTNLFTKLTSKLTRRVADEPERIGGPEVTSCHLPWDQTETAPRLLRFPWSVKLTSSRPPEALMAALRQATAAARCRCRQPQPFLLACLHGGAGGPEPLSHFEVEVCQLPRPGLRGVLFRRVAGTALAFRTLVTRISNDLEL

[13] = molecular target: T2, MAP/microtubule affinity-regulating kinase 4 (Homo sapiens); details: at 1 µM
[14] = molecular target: Maternal embryonic leucine zipper kinase (Homo sapiens) (UniProt Q14680); details: at 0.1 µM
Maternal embryonic leucine zipper kinase (Homo sapiens), sequence (Q14680 whole entry, looked up): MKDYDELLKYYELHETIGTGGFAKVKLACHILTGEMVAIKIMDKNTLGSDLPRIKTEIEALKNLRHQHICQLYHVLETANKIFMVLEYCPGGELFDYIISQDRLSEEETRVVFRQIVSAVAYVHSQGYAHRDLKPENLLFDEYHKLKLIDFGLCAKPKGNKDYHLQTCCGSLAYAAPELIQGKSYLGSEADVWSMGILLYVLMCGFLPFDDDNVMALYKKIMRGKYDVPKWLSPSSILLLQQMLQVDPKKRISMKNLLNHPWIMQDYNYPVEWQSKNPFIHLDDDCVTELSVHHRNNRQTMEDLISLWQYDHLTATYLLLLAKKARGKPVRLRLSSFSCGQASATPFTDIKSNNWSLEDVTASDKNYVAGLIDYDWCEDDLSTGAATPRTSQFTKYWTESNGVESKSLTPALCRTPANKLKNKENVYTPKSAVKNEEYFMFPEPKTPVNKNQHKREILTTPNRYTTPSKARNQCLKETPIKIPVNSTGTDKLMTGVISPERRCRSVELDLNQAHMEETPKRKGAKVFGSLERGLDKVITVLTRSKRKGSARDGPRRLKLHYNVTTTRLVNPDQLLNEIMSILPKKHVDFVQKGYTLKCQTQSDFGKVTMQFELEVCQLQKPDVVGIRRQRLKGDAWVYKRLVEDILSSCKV

[15] = molecular target: Maternal embryonic leucine zipper kinase (Homo sapiens) (UniProt Q14680); details: at 1 µM
[16] = molecular target: MAP kinase-interacting serine/threonine-protein kinase 1 (Homo sapiens) (UniProt Q9BUB5); details: at 0.1 µM
MAP kinase-interacting serine/threonine-protein kinase 1 (Homo sapiens), sequence (Q9BUB5 whole entry, looked up): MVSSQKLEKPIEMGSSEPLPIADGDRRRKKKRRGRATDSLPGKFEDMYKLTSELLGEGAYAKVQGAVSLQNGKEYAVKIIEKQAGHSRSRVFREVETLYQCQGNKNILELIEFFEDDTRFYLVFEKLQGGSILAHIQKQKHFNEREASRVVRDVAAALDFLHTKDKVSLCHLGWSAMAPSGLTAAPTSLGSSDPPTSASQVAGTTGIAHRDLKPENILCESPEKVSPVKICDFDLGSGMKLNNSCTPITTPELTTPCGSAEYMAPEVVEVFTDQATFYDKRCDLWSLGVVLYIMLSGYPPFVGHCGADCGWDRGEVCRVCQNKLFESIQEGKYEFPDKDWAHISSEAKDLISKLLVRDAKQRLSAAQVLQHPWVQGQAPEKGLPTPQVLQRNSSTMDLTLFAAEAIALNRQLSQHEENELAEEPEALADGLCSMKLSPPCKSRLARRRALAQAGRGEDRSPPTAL

[17] = molecular target: MAP kinase-interacting serine/threonine-protein kinase 1 (Homo sapiens) (UniProt Q9BUB5); details: at 1 µM
[18] = molecular target: MAP kinase-interacting serine/threonine-protein kinase 2 (Homo sapiens) (UniProt Q9HBH9); details: at 0.1 µM
MAP kinase-interacting serine/threonine-protein kinase 2 (Homo sapiens), sequence (Q9HBH9 whole entry, looked up): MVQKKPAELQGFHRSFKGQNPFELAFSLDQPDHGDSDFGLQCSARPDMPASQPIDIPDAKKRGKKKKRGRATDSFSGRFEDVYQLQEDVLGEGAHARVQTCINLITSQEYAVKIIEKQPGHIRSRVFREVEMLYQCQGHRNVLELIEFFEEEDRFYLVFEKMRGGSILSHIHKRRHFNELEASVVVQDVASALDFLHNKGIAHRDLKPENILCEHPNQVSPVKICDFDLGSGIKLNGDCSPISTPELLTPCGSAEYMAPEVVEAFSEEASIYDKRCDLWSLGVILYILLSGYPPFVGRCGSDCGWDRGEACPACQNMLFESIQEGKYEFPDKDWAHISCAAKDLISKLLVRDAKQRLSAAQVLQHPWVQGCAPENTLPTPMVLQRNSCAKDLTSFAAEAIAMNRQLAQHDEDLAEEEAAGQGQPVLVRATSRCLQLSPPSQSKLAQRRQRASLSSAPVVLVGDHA

[19] = molecular target: MAP kinase-interacting serine/threonine-protein kinase 2 (Homo sapiens) (UniProt Q9HBH9); details: at 1 µM
[20] = molecular target: Serine/threonine-protein kinase MARK2 (Homo sapiens) (UniProt Q7KZI7); details: at 0.1 µM;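 further: mean percent inhibition of PAR-1Balpha kinase activity, reported from the GSK PKIS screen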
Serine/threonine-protein kinase MARK2 (Homo sapiens), sequence (Q7KZI7 whole entry): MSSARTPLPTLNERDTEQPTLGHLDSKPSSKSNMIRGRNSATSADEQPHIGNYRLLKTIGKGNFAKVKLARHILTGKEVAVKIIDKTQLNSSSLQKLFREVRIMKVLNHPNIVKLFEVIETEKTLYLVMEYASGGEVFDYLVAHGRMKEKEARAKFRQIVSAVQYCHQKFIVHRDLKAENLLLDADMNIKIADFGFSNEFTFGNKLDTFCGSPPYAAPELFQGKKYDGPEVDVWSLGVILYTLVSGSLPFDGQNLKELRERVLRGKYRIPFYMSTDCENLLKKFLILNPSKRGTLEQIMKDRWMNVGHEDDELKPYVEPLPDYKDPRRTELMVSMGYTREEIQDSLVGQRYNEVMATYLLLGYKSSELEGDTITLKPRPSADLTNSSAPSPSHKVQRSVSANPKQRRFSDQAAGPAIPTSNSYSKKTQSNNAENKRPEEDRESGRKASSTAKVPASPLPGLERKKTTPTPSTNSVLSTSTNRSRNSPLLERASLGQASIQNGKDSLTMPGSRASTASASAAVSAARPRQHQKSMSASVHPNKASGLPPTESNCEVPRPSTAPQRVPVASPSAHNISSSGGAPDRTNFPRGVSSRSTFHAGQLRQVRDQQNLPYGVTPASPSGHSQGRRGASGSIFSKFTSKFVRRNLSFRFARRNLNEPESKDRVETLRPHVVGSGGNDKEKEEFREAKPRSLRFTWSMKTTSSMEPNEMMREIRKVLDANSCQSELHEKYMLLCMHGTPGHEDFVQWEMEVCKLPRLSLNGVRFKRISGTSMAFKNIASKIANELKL

Question: How did the inhibition [1] turn out when `CN(C)CCNC(=O)Nc1ccc(N(C)c2ccnc(Nc3ccc(CS(C)(=O)=O)cc3)n2)cc1` was run?
Answer: 4.89%

Question: What about the inhibition [2] of the same compound?
Answer: 2.39%

Question: What about the inhibition [3] of the same compound?
Answer: 1.2%

Question: And the inhibition [4]?
Answer: 1.53%

Question: What about the inhibition [5] of the same compound?
Answer: 1.45%

Question: And the inhibition [6]?
Answer: 2.22%

Question: What about the inhibition [7] of the same compound?
Answer: 2.99%

Question: What about the inhibition [8] of the same compound?
Answer: 4.47%

Question: And the inhibition [9]?
Answer: 9.32%

Question: What about the inhibition [10] of the same compound?
Answer: 6.51%

Question: And the inhibition [11]?
Answer: 6.62%

Question: What about the inhibition [12] of the same compound?
Answer: 1.9%

Question: And the inhibition [13]?
Answer: 8.9%

Question: What about the inhibition [14] of the same compound?
Answer: 4.26%

Question: And the inhibition [15]?
Answer: 16.1%

Question: What about the inhibition [16] of the same compound?
Answer: 1.51%

Question: What about the inhibition [17] of the same compound?
Answer: 3.79%

Question: And the inhibition [18]?
Answer: 0.95%

Question: And the inhibition [19]?
Answer: 5.14%

Question: What about the inhibition [20] of the same compound?
Answer: 2.5%

Question: Which results are given for `Nc1ncnc2occ(-c3ccc(NC(=O)Nc4cc(C(F)(F)F)ccc4F)cc3)c12`?
Answer: inhibition [1]: 4.75% and 1.06%; inhibition [2]: 3.65% and -1.65%; inhibition [3]: -4.63%; inhibition [4]: 1.16% and -1.74%; inhibition [5]: 1.1% and -1.65%; inhibition [6]: 3.46% and -1.38%; inhibition [7]: 13.9% and 7.55%; inhibition [8]: 1.91% and -0.63%; inhibition [9]: 3.01% and -0.26%; inhibition [10]: 1.57% and -1.4%; inhibition [11]: 2.97% and -0.26%; inhibition [12]: 0.43% and 1.7%; inhibition [13]: 2.95% and 1.13%; inhibition [14]: -6.51% and -4.36%; inhibition [16]: 6.91% and 2.48%; inhibition [17]: 30% and 16.5%; inhibition [18]: 7.71% and 2.55%; inhibition [19]: 40.3% and 28.8%; inhibition [20]: -0.86% and -0.02%

Question: Which inhibition [1] does the source give for `COc1cc2c(cc1Nc1nc(Nc3cccc(F)c3C(N)=O)c3cc[nH]c3n1)N(C(=O)CN1CCN(C(C)C)CC1)CC2` here?
Answer: 5.15%

Question: And the inhibition [2]?
Answer: 4.68%

Question: And the inhibition [3]?
Answer: 1.43%

Question: What about the inhibition [4] of the same compound?
Answer: 1.04%

Question: And the inhibition [5]?
Answer: 2.85%

Question: And the inhibition [6]?
Answer: 3.25%

Question: What about the inhibition [7] of the same compound?
Answer: 5.17%

Question: What about the inhibition [8] of the same compound?
Answer: 1.44%

Question: What about the inhibition [9] of the same compound?
Answer: 3.35%

Question: What about the inhibition [10] of the same compound?
Answer: 3.73%

Question: What about the inhibition [11] of the same compound?
Answer: 3.29%

Question: And the inhibition [12]?
Answer: 0.59%

Question: What about the inhibition [13] of the same compound?
Answer: 2.06%

Question: What about the inhibition [14] of the same compound?
Answer: 2.86%

Question: And the inhibition [15]?
Answer: 18.4%

Question: And the inhibition [16]?
Answer: 1.4%

Question: And the inhibition [17]?
Answer: 1.42%

Question: And the inhibition [18]?
Answer: 1.33%

Question: And the inhibition [19]?
Answer: 4.51%

Question: And the inhibition [20]?
Answer: 0.26%

Question: With `CC1=C(C(=O)Nc2ccc3[nH]nc(C)c3c2)C(c2ccc(C(F)(F)F)cc2)CC(=O)N1` (centres undefined) as the compound, how does the inhibition [1] read?
Answer: 4.3%

Question: What about the inhibition [2] of the same compound?
Answer: 1.35%

Question: What about the inhibition [3] of the same compound?
Answer: 0.55%

Question: And the inhibition [4]?
Answer: 1.67%

Question: And the inhibition [5]?
Answer: 0.92%

Question: What about the inhibition [6] of the same compound?
Answer: 0.91%

Question: And the inhibition [7]?
Answer: 3.08%

Question: And the inhibition [8]?
Answer: 1.38%

Question: What about the inhibition [9] of the same compound?
Answer: 3.89%

Question: And the inhibition [10]?
Answer: -1.82%

Question: And the inhibition [11]?
Answer: 5.26%

Question: What about the inhibition [12] of the same compound?
Answer: -0.05%

Question: And the inhibition [13]?
Answer: 3.18%

Question: What about the inhibition [14] of the same compound?
Answer: 3.65%

Question: What about the inhibition [15] of the same compound?
Answer: 18%

Question: What about the inhibition [16] of the same compound?
Answer: 3.53%

Question: And the inhibition [17]?
Answer: 6.23%

Question: What about the inhibition [18] of the same compound?
Answer: 1.45%

Question: And the inhibition [19]?
Answer: 4.23%

Question: What about the inhibition [20] of the same compound?
Answer: 0.75%

Question: Which results are given for `CS(=O)(=O)Nc1ccc(-c2ccc3c(NC(=O)C4CC4)n[nH]c3c2)cc1`?
Answer: inhibition [1]: 4.64%; inhibition [2]: 1.42%; inhibition [3]: 1.42%; inhibition [4]: 1.53%; inhibition [5]: 1.14%; inhibition [6]: 3.27%; inhibition [7]: 3.44%; inhibition [8]: 2.32%; inhibition [9]: 2.73%; inhibition [10]: 3.47%; inhibition [11]: 0.81%; inhibition [12]: 2.19%; inhibition [13]: 2.82%; inhibition [14]: 2.17%; inhibition [15]: 3.47%; inhibition [16]: 2.36%; inhibition [17]: 2.11%; inhibition [18]: 1.69%; inhibition [19]: 1.32%; inhibition [20]: -0.79%
